# Source: PubChem BioAssay
# Calls of active or inactive are those of the source. Rule as the data show it, unless noted: active = inhibition above about 80%; inactive = the rest.
# What was measured:
# [1] = LFS_MB_P medulloblastoma growth inhibition, cell-based, chromothripsis tumors, cisplatin or BGB combos (AID 1671449); details: LFS_MB_P medulloblastoma cells;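 also: cells exposed for 96 hours; 0% = vehicle DMSO and 100% = killing by high DMSO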
# [2] = HDN33 neuroblastoma growth inhibition, cell-based, chromothripsis tumors, cisplatin or BGB combos (AID 1671450); details: HDN33 neuroblastoma cells, stronger effect = higher value;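 also: cells exposed to compound for four days; 0% = vehicle DMSO and 100% = cell killing by high DMSO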
# [3] = ICB984 medulloblastoma cell growth inhibition, synergistic combos for chromothripsis tumors, cisplatin or BGB combos (AID 1671451; call rule not given here;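 also: cells exposed for 96 hours before readout; 0% = vehicle DMSO and 100% = killing by high DMSO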); details: ICB984 medulloblastoma cells, drug combinations, stronger effect = higher value
# [4] = LFS_MB_1R medulloblastoma cell growth inhibition, synergistic combos for chromothripsis tumors, cisplatin or BGB combos (AID 1671452); details: LFS_MB_1R medulloblastoma cells, stronger effect = higher value;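 also: cells exposed for 96 hours before readout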
# [5] = HTB85 osteosarcoma cell growth inhibition, synergistic combos for chromothripsis tumors, BGB or cisplatin IC20 combos (AID 1671453); details: HTB85 osteosarcoma cells, drug combinations, stronger effect = higher value;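 also: cells exposed for 96 hours before readout; 0% = vehicle DMSO and 100% = high DMSO killing control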
# [6] = CRL2098 osteosarcoma cell growth inhibition, synergistic combos for chromothripsis tumors, BGB or cisplatin IC20 combos (AID 1671454); details: CRL2098 osteosarcoma cells, drug combinations, stronger effect = higher value;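 also: cells exposed for 96 h before readout; 0% = vehicle DMSO and 100% = killing by high DMSO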
# [7] = HD-MB03 medulloblastoma cell growth inhibition, synergistic combos for chromothripsis tumors, BGB or cisplatin IC20 combos (AID 1671455; in the data active = inhibition above about 83%;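 also: 0% = vehicle DMSO and 100% = high DMSO as cytotoxic control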); details: HD-MB03 medulloblastoma cells, stronger effect = higher value
# [8] = UWB1.289 ovarian carcinoma cell growth inhibition, synergistic combos for chromothripsis tumors, BGB or cisplatin combos (AID 1671456); details: UWB1.289 ovarian carcinoma cells, stronger effect = higher value;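 also: cells exposed to compound for four days; 0% = vehicle DMSO and 100% = killing by high DMSO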
# [9] = LFS_MB_2R medulloblastoma cell growth inhibition, synergistic combos for chromothripsis tumors, cisplatin combos (AID 1671457); details: LFS_MB_2R medulloblastoma cells, stronger effect = higher value;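 also: cells exposed to compound for four days before readout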
# [10] = MDA-MB-436 breast carcinoma cell growth inhibition, synergistic combos for chromothripsis tumors, BGB or cisplatin combos (AID 1671458; call rule not given here;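 also: cells exposed for 96 hours; 0% = vehicle DMSO and 100% = killing by high DMSO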); details: MDA-MB-436 breast carcinoma growth inhibition, drug combinations, stronger effect = higher value
# [11] = UWB1.289_BRCA1 ovarian cancer growth, cell-based, BGB or cisplatin combinations (AID 1671459); details: UWB1.289 BRCA1 ovarian carcinoma, drug combinations, stronger effect = higher value
# [12] = human astrocyte viability loss, single and combined drugs, cytotoxicity control for chromothriptic childhood tumor combination screen, cell-based, BGB or cisplatin IC20 combos (AID 1671460); details: Human astrocytes, drug combinations, stronger effect = higher value;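 also: cells exposed to compounds for 96 hours before viability readout; 0% = vehicle and 100% = killing control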
# [13] = growth inhibition of BT084 medulloblastoma cells, cell-based, ICGC_MB145, cisplatin and BGB IC40 combos (AID 1671461); details: drug combinations, stronger effect = higher value;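 also: cells exposed to drugs for 96 hours; 0% = vehicle DMSO and 100% = high DMSO full killing control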
# [14] = growth inhibition of RCMB18 medulloblastoma cells, cell-based, cisplatin and BGB IC40 combos (AID 1671462); details: stronger effect = higher value;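 also: cells exposed to compound for four days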
# [15] = growth inhibition of CRL1545 osteosarcoma cells, cell-based, cisplatin and BGB IC20 combos (AID 1671464); details: stronger effect = higher value;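 also: cells exposed to compound for 96 hours before readout; 0% = vehicle DMSO and 100% = high DMSO killing control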
# [16] = measured here: combination with BGB IC40, at 0.05 µM
# [17] = measured here: with BGB IC20 combination, at 0.5 µM
# [18] = measured here: with cisplatin IC20 combination, at 0.5 µM
# [19] = measured here: combination with cisplatin, at 0.5 µM
# [20] = measured here: combination with cisplatin, at 5 µM
structure (smiles),measurement,setting,value
C=C(C)C1CCC2(C(=O)O)CCC3(C)C(CCC4C5(C)CCC(O)C(C)(C)C5CCC43C)C12 (stereo not drawn),inhibition,"[1]; at 0.5 µM, stronger effect = higher value",-26.5% (inactive)
same,inhibition,"[1]; measured here: combination with BGB IC20, at 0.005 µM",-25.5%
same,inhibition,"[1]; measured here: combination with BGB IC40, at 0.005 µM",15.5%
same,inhibition,[1]; [16],-1.2%
same,inhibition,"[1]; measured here: combination with cisplatin, at 0.5 µM, stronger effect = higher value",-45.1%
same,inhibition,"[1]; measured here: combination with cisplatin, at 5 µM, stronger effect = higher value",-28.2%
same,inhibition,"[2]; BGB combo, at 5 µM",-9.64%
same,inhibition,[2]; at 0.5 µM,-2.09% (inactive)
same,inhibition,"[2]; cisplatin combo, at 5 µM",-9.94%
same,inhibition,[2]; [17],-1.87%
same,inhibition,[2]; [18],-3.24%
same,inhibition,"[2]; single agent, at 5 µM",-1.41%
same,inhibition,"[3]; BGB IC20 combo, at 0.005 µM",-15.2%
same,inhibition,"[3]; BGB IC40 combo, at 0.005 µM",-18.6%
same,inhibition,"[3]; BGB IC40 combo, at 0.05 µM",9.33%
same,inhibition,[3]; at 0.5 µM,-29.1% (inactive)
same,inhibition,"[3]; cisplatin combo, at 0.05 µM",9.33%
same,inhibition,"[3]; cisplatin combo, at 0.5 µM",-38%
same,inhibition,"[3]; cisplatin combo, at 5 µM",-7.17%
same,inhibition,"[3]; measured here: 5 uM single agent, at 5 µM",-4.58%
same,inhibition,[4]; at 0.5 µM,-20% (inactive)
same,inhibition,[4]; [16],-20.5%
same,inhibition,[4]; [19],-33%
same,inhibition,[4]; [20],-12.9%
same,inhibition,[5]; at 0.5 µM,-2.9% (inactive)
same,inhibition,"[5]; measured here: with BGB IC20, at 0.5 µM",-17.7%
same,inhibition,"[5]; measured here: with BGB IC20, at 5 µM",-3.73%
same,inhibition,"[5]; measured here: with cisplatin IC20, at 0.5 µM",-4.54%
same,inhibition,"[5]; measured here: with cisplatin IC20, at 5 µM",5.41%
same,inhibition,"[5]; single agent, at 5 µM",-0.003%
same,inhibition,[6]; at 0.5 µM,-11.7% (inactive)
same,inhibition,"[6]; measured here: combination with BGB at IC20, at 0.5 µM",-25.6%
same,inhibition,"[6]; measured here: combination with cisplatin at IC20, at 0.5 µM",19.7%
same,inhibition,[7]; at 0.5 µM,-2.78% (inactive)
same,inhibition,"[7]; measured here: combo with BGB at IC20, at 0.5 µM",-2.46%
same,inhibition,"[7]; measured here: combo with cisplatin at IC20, at 0.5 µM",-4.95%
same,inhibition,[8]; at 0.5 µM,0.66% (inactive)
same,inhibition,"[8]; measured here: inhibition with BGB combination, at 0.05 µM",-7.77%
same,inhibition,"[8]; measured here: inhibition with cisplatin combination, at 0.05 µM",-4.44%
same,inhibition,[9]; at 0.5 µM,0.87% (inactive)
same,inhibition,[9]; [19],-5.32%
same,inhibition,[9]; [20],12.1%
same,inhibition,[10]; at 0.5 µM,-18.9% (inactive)
same,inhibition,"[10]; measured here: BGB combination, at 0.5 µM",-9.2%
same,inhibition,"[10]; measured here: BGB combination, at 5 µM",-5.74%
same,inhibition,"[10]; measured here: cisplatin combination, at 0.5 µM",-43.5%
same,inhibition,"[10]; measured here: cisplatin combination, at 5 µM",3.21%
same,inhibition,"[11]; BGB combination, concentration series, at 5 µM",-4.55%
same,inhibition,[11]; at 0.5 µM,-1.24% (inactive)
same,inhibition,"[11]; cisplatin combination, concentration series, at 5 µM",-5.38%
same,inhibition,[12]; at 0.5 µM,6.79% (inactive)
same,inhibition,"[12]; measured here: combo with BGB IC20, at 0.5 µM",-11.2%
same,inhibition,"[12]; measured here: combo with cisplatin IC20, at 0.5 µM",21%
same,inhibition,[13]; at 0.5 µM,-12.4% (inactive)
same,inhibition,"[13]; cisplatin combination, at 0.5 µM",-2.33%
same,inhibition,"[13]; cisplatin combination, at 5 µM",-35.9%
same,inhibition,"[13]; measured here: BGB IC40 combination 0.05 uM, at 0.05 µM",10.4%
same,inhibition,"[13]; single agent, at 5 µM",-5.82%
same,inhibition,[14]; at 0.5 µM,-0.59% (inactive)
same,inhibition,"[14]; cisplatin combo, at 5 µM",-5.83%
same,inhibition,"[14]; measured here: BGB IC40 combination, at 0.05 µM",12.3%
same,inhibition,[14]; [19],-32.4%
same,inhibition,"[14]; single agent, at 5 µM",7.3%
same,inhibition,[15]; at 0.5 µM,-2.94% (inactive)
same,inhibition,[15]; [17],-13.1%
same,inhibition,[15]; [18],2.15%
same,inhibition,"[15]; single agent, at 0.05 µM",-25.4%
same,inhibition,"[15]; single agent, at 5 µM",16.8%
